In PubChem BioAssay AID662 (National Center for Advancing Translational Sciences (NCATS), 2007):
In all, about 71,000 compounds went through this assay and about 1,800 (2.5%) were called active. Inconclusive results (about 26%) are left out. What follows is part of a selection rich in actives, with near analogues and random picks from the rest. A call without a number means that no potency is given here. Values without a mark were called inactive. Calls follow the shape of the dose curve; as a rule, active = well fitted activation curve with a large enough effect in the signal ratio, with a control signal flat (not every such curve was filed as active); inconclusive = small, poorly fitted or top-dose-only effect, or effect the other way, or a change in a side signal; inactive = flat fitted curve, though single readings scatter; the % refers to the signal ratio.

assay: Cell signaling CRE-BLA (Fsk stim); settings: CHO CRE-bla reporter (cAMP response element driving beta-lactamase), forskolin EC10, beta-lactamase ratio; series mostly up to 38.2 µM
Method in brief: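 AC50 values, positive or negative, reflect shifts in EC10 NKH 477-induced CRE-bla reporter activity in CHO cells. Incubation lasted 3 h at 37 °C before CCF4 substrate (2 h, room temperature) and ratiometric 460/530 nm reading.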
Potency is read from the fitted curve at half-maximal effect.

| Compound | Potency | activity change, negative = inhibition |
| --- | --- | --- |
| CCCn1c(-c2ccc(F)cc2)nc2c(NC3CCN(Cc4ccccc4)C3)nc(C)nc21 (stereo not given) | inactive | – |
| CC/C(=N\O)C(C)(C)/[N+]([O-])=C/c1ccc(Br)cc1 | inactive | – |
| Cn1c(=O)n(C)c2cc(CNc3ccc(N4CCOCC4)c(C(=O)O)c3)ccc21 | inactive | – |
| O=C(Nc1cccc(Cl)c1)OCc1ccccn1 | inactive | – |
| CCSc1nc(C)nc2c1oc1ccccc12 | 12.6 µM (active) | – |
| Nc1nc(SCCOc2ccccc2)n[nH]1 | inactive | – |
| Cc1ccccc1C(=O)O | inactive | – |
| Cc1cccc(C(=O)O)c1 | inactive | – |
| O=C(C1CCN(CC2CCCCC2)CC1)N1CCCC1 | inactive | – |
| CC1=NC2(CCCc3c2no[n+]3[O-])N(O)C1(C)C (stereo not given) | – | 8.65% [at 7.6 µM] |
| CCOC(=O)Nc1ccccc1N1C(=O)c2ccccc2C1=O | inactive | – |
| COc1ccc(-c2nc(-c3ccccc3)no2)c(OC)c1 | inactive | – |
| CC(=O)N1CCN(c2cccc(C)c2C)CC1 | – | 1.32% [at 7.6 µM] |
| CCOc1ccc2nc(N3CCCN(C(=O)Nc4ccccc4C)CC3)c(C#N)cc2c1 | inactive | – |
| CC(=O)Nc1ccc(S(=O)(=O)Nc2ccc(N3CCOCC3)c(F)c2)cc1 | inactive | – |
| CCOC(=O)c1cc2n(c1C)-c1ccccc1C2=O | 15.8 µM (active) | – |
| NC(=O)C1CC=CCC1C(=O)OCC(Cl)=C(Cl)Cl (stereo not given) | inactive | – |
| O=c1c2ccccc2nc(CSc2nnnn2-c2ccccc2)n1-c1ccccc1 | inactive | – |
| Cn1c(=O)[nH]c(=O)c2c1nc(Br)n2CCCCSc1nc2ccccc2o1 | 2.51 µM (active) | – |
| O=C(Nc1ccccc1)N[C@H]1C[C@H](C(=O)O)Nc2cc(Cl)cc(Cl)c21 | inactive | – |

| Compound | Potency | activity change, negative = inhibition |
| --- | --- | --- |
| CC(=O)Oc1cccc(N2C(=O)C3CC=C(Cl)CC3C2=O)c1 (stereo not given) | inactive | – |
| COc1cccc2c(=O)n(CC(=O)N3CCCCCC3)ccc12 | inactive | – |
| CCOC(=O)C1CCN(c2ncnc3c2oc2ccc(Br)cc23)CC1 | 2.51 µM (active) | – |
| COc1cccc(Cn2c(=O)c(CCc3ccccc3)nc3cnc(N(C)C)nc32)c1 | 6.31 µM (active) | – |
| CCN1C(=O)c2cccc3c(N)ccc1c23 | 10 µM (active) | – |
| CCOC(=O)c1cc(-c2nnc(-c3cc(OC)c(OC)c(OC)c3)o2)c(C)nc1C | inactive | – |
| CCOC(=O)/C=c1\s/c(=C\c2ccccc2OC)c(=O)n1CC(=O)N1CCOCC1 | 2.51 µM (active) | – |
| CC(=O)Nc1ccc(-c2nn3c(C)nnc3s2)cc1C | inactive | – |
| N=c1c2c3c(sc2ncn1N)CCCCC3 | inactive | – |
| COCCn1c(=O)c(CCc2ccccc2)nc2cncnc21 | inactive | – |
| CC(NC(=O)Nc1ccccc1)c1ccccc1 (stereo not given) | inactive | – |
| COCc1cc(C)nc(Nc2cc(C)ccc2C)c1C#N | inactive | – |
| COCCNc1nc(-n2nc(C)cc2C)nc2sc3c(c12)CCCC3 | 12.6 µM (active) | – |
| CSc1nnc2c(n1)OC(c1cn(C)c3ccccc13)N(C(C)=O)c1ccccc1-2 (stereo not given) | – | 2.27% [at 7.6 µM] |
| O=C(Nc1cccnc1)c1ccc2c(c1)OCO2 | inactive | – |
| C/C=C1\C(=O)C[C@@H]2[C@@H]3CCC4=CC(=O)CC[C@@]4(C)[C@H]3CC[C@@]12C | inactive | – |
| COC(=O)c1ccc(S(=O)(=O)c2ccc(C(=O)OC)s2)s1 | inactive | – |
| COc1ccccc1NC(=O)CSc1nnc(-c2ccoc2C)n1CCc1ccccc1 | inactive | – |
| CC(=O)Nc1nc(C)c(Cc2ccccc2)c(=O)[nH]1 | inactive | – |
| COc1ccc(C(=O)n2nc(-c3ccc(C)cc3)nc2N)cc1OC | inactive | – |

| Compound | Potency | activity change, negative = inhibition |
| --- | --- | --- |
| COc1ccc(NC(=O)CSc2nnc(-c3cccs3)n2Cc2ccco2)cc1OC | inactive | – |
| CCOC(=O)c1ccc(-n2c(C)nc3c(cnn3-c3ccccc3C)c2=O)cc1 | inactive | – |
| COc1cc(-c2nc(-c3ccncc3)no2)cc(OC)c1OC | inactive | – |
| CC1CCc2sc3nc(N4CCN(CCO)CC4)n4ncnc4c3c2C1 (stereo not given) | 5.01 µM (active) | – |
| C=CCc1cccc2cc(C(=O)OCC)c(=O)oc12 | inactive | – |
| CC(C)(C)c1nc(NCC2CCCO2)c2nnn(Cc3ccccc3)c2n1 (stereo not given) | inactive | – |
| COC(=O)c1ccc(Oc2nc(Nc3ccc(F)cc3)nc(N3CCCC3)n2)cc1 | 3.16 µM (active) | – |
| C[C@]1(C(=O)NCCc2c[nH]c3ccccc23)C=C[C@@H](Cc2ccccc2)N1C(=O)c1ccccc1 | inactive | – |
| O=C(O)CC(C(=O)O)C(CC(=O)O)C(=O)O (stereo not given) | inactive | – |
| COCCn1c(=O)c(-c2cccs2)nc2cncnc21 | 12.6 µM (active) | – |
| Cc1cccc(NC(=O)COc2ccc(Br)cc2C)n1 | inactive | – |
| C[C@@H](Nc1nc(-c2ccccc2)nc2c1oc1ccccc12)C(=O)O | inactive | – |
| COC(=O)C1=C(C)NC(=O)NC1/C=C/c1ccccc1 (stereo not given) | inactive | – |
| O=C(CCCOc1ccccc1)Nc1cccc(C(=O)O)c1 | inactive | – |
| C=CCn1c(SCC(=O)Nc2nc3ccccc3s2)nnc1-c1ccccc1O | inactive | – |
| CCOC(=O)c1cnc(-n2nc(C)cc2C)nc1-n1nc(C)cc1C | inactive | – |
| CCN(CC)CCN1C(=O)C(=O)/C(=C(/O)c2ccccc2)C1c1ccccc1F (stereo not given) | inactive | – |
| CCSC1(SCC)N=C(N)C2(C#N)C(c3ccccc3)NC(C)=CC12C#N (stereo not given) | inactive | – |
| CCOc1cccc(=O)c2c(C)n(CC3CCCO3)c(C)c12 (stereo not given) | inactive | – |
| CCCCNc1nc(C)nc2c1nc(-c1ccccc1)n2CCCCN(CC)CC | inactive | – |
